The compounds below were run on EIF2AK1. Settings: concentration: 1 μM, replicates: in singlicate; n = 1.
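Note: KINOMEscan kinase panel screen.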

SMILES	%Inh [%]
CCNc1nccc(-c2c(-c3ccc(F)cc3)ncn2C2CCN(C)CC2)n1	0
Fc1cc(Cl)ccc1Nc1ccnc2cc(-c3ccc(CN4CCSCC4)o3)ccc12 [GW560106]	0
NCCC(NC(=O)c1cc(Br)c(-c2ccnc3[nH]ccc23)s1)c1ccccc1.O=C(O)C(F)(F)F.O=C(O)C(F)(F)F (stereo not drawn) [GSK1307810]	0
Cc1ccc(NC(=O)c2ccc(Cl)c(Cl)c2)cc1-c1ccc(C(=O)Nc2ccncc2)cc1 [GSK1398460]	7
O=C(O)C(F)(F)F.O=c1[nH]ccc2nc(N[C@@H]3CCNC3)nc(Nc3cc(Cl)cc(Cl)c3)c12 [GSK2188764]	18
Nc1ncnc2scc(-c3ccc(NC(=O)Cc4cc(F)ccc4F)cc3)c12.O=C(O)C(F)(F)F [SB-731254-M]	95.2
Cc1ccc(NC(=O)c2ccnc(N3CCCCC3)c2)cc1-c1ccc(C(=O)NCC2CC2)cc1 [GW775610]	0
Fc1cc(Cl)ccc1Nc1ccnc2cc(-c3ccc(CN4CCOCC4)o3)ccc12 [GW560109]	10
CS(=O)(=O)c1cccc(CNc2nc(Nc3ccc4c(c3)CCC(=O)N4)ncc2C(F)(F)F)c1	0
Cc1cc(-c2c(-c3ccc(F)cc3)ncn2CCCN2CCOCC2)nc(N)n1 [SB-222517]	0
CN1CCN(Cc2ccc(NC(=O)Nc3ccc(N(C)c4ccnc(Nc5ccc(CS(C)(=O)=O)cc5)n4)cc3)cc2)CC1.Cl [GW827654]	0
COc1cccc(C2=C(Nc3cccc(O)c3)C(=O)NC2=O)c1 [SB-390771]	3
O=C(Nc1n[nH]c2nc(-c3cccc(O)c3)ccc12)C1CC1 [SB-711805]	0
CN(c1ccc(NC(=O)Nc2cccc(Cl)c2)cc1)c1ccnc(N)n1.Cl [GW830707]	0
CC(=O)Nc1cn2nc(Oc3cccc(NC(=O)c4cccc(C(F)(F)F)c4)c3)ccc2n1	0
COc1ccc(C)c(Nc2ccnc(Nc3ccc(-c4cnc[nH]4)cc3)n2)c1.Cl [GW784041]	0
Cl.Cl.NC(CNC(=O)c1cc(Br)c(-c2ccnc3[nH]ccc23)s1)c1ccccc1 (stereo not drawn) [GSK1322949]	1

What follows are compounds tested on EPHA1. Settings: concentration: 1 μM, replicates: in singlicate; n = 1.

SMILES	%Inh [%]
Nc1ncc(-c2ccc3nccc(-c4ccncc4)c3c2)cc1S(=O)(=O)N1CCCCC1 [GSK1693850]	0
COc1cccc(CC(=O)N2CCc3cc(-c4cn(C)c5ncnc(N)c45)ccc32)c1 [GSK2608899]	0
CC(C)NCC(Cc1ccccc1)NC(=O)c1cc(Br)c(-c2ccnc3[nH]ccc23)s1.Cl.Cl (stereo not drawn) [GSK1383281]	6
Nc1ncc(-c2cn[nH]c2)c2scc(-c3ccc4c(c3)CCN4C(=O)Cc3ccccc3)c12 [GSK2593067]	26
Cc1cccc(Nc2nc(NCCN)ncc2C(N)=O)c1 [GSK1292139]	14
CC(C)c1nc(-c2cccc(NS(=O)(=O)c3c(F)cccc3F)c2)c(-c2ccnc(Nc3ccc(N4CCOCC4)nc3)n2)s1.Cl [GSK1723980]	97.7
Cc1ccc(-c2ccc3occ(-c4ccc(S(C)=O)cc4)c3c2)nn1 (stereo not drawn)	0
COc1ccc(C2=C(Nc3cccc(O)c3)C(=O)NC2=O)cc1 [SB-390766]	11
COc1ccc(NC(=O)c2ccoc2)cc1-c1ccc(C(=O)NCC2CC2)cc1 [GW810437]	0
Cc1nn2c(=O)cc(N3CCO[C@H](C)C3)nc2n1Cc1cccc(Cl)c1Cl [GSK2373693]	1
Cl.O=C(Nc1ccc(Oc2ccc3[nH]c(NC(=O)c4ccco4)nc3c2)cc1)Nc1cc(C(F)(F)F)ccc1F [GW683134]	91.8
O=C(O)C(F)(F)F.O=c1[nH]ccc2nc(N[C@@H]3CCNC3)nc(Nc3ccc4c(c3)S(=O)(=O)CC4)c12 [GSK2181306]	12
O=C(Nc1n[nH]c2cc(-c3cccs3)ccc12)C1CC1 [SB-731284]	0
CNc1nccc(-c2ccc3c(N)n[nH]c3c2)n1 [GSK2206003]	11
COc1cccc(NC(=O)NCCNc2ccnc(Nc3ccc(F)cc3)n2)c1 [GSK1379879]	52
CN(c1ccc2c(c1)nc(NCc1ccccc1)n2C)c1ccnc(Nc2ccc(CS(C)(=O)=O)cc2)n1.Cl [GW811603]	0
Cc1ccc(O)cc1Nc1ccnc2cc(-c3ccc(CN4CCCCC4)o3)ccc12 [GW557777]	99.7
Cc1cccc(Nc2nc(N[C@H]3CCCC[C@H]3N)ncc2C(N)=O)c1.Cl [GSK986310]	26
c1ccc(Oc2ccc(Nc3ccnc4cc(-c5ccc(CN6CCCCC6)o5)ccc34)cc2)nc1 [GW567143]	78

SMILES	%Inh [%]
CC(C)c1nc(-c2ccc(F)c(NS(=O)(=O)c3c(F)cccc3F)c2)c(-c2ccnc(Nc3ccc(N4CCOCC4)nc3)n2)s1 [GSK1804250]	96.2
CCNc1nccc(-c2c(-c3ccc(F)cc3)ncn2C2CCN(C)CC2)n1	0
Fc1cc(Cl)ccc1Nc1ccnc2cc(-c3ccc(CN4CCSCC4)o3)ccc12 [GW560106]	91.1
NCCC(NC(=O)c1cc(Br)c(-c2ccnc3[nH]ccc23)s1)c1ccccc1.O=C(O)C(F)(F)F.O=C(O)C(F)(F)F (stereo not drawn) [GSK1307810]	10
Cc1ccc(NC(=O)c2ccc(Cl)c(Cl)c2)cc1-c1ccc(C(=O)Nc2ccncc2)cc1 [GSK1398460]	13
O=C(O)C(F)(F)F.O=c1[nH]ccc2nc(N[C@@H]3CCNC3)nc(Nc3cc(Cl)cc(Cl)c3)c12 [GSK2188764]	6
Nc1ncnc2scc(-c3ccc(NC(=O)Cc4cc(F)ccc4F)cc3)c12.O=C(O)C(F)(F)F [SB-731254-M]	13
Cc1ccc(NC(=O)c2ccnc(N3CCCCC3)c2)cc1-c1ccc(C(=O)NCC2CC2)cc1 [GW775610]	0
Fc1cc(Cl)ccc1Nc1ccnc2cc(-c3ccc(CN4CCOCC4)o3)ccc12 [GW560109]	94.5
CS(=O)(=O)c1cccc(CNc2nc(Nc3ccc4c(c3)CCC(=O)N4)ncc2C(F)(F)F)c1	1
Cc1cc(-c2c(-c3ccc(F)cc3)ncn2CCCN2CCOCC2)nc(N)n1 [SB-222517]	0
CN1CCN(Cc2ccc(NC(=O)Nc3ccc(N(C)c4ccnc(Nc5ccc(CS(C)(=O)=O)cc5)n4)cc3)cc2)CC1.Cl [GW827654]	33
COc1cccc(C2=C(Nc3cccc(O)c3)C(=O)NC2=O)c1 [SB-390771]	0
O=C(Nc1n[nH]c2nc(-c3cccc(O)c3)ccc12)C1CC1 [SB-711805]	13
CN(c1ccc(NC(=O)Nc2cccc(Cl)c2)cc1)c1ccnc(N)n1.Cl [GW830707]	8
CC(=O)Nc1cn2nc(Oc3cccc(NC(=O)c4cccc(C(F)(F)F)c4)c3)ccc2n1	75
COc1ccc(C)c(Nc2ccnc(Nc3ccc(-c4cnc[nH]4)cc3)n2)c1.Cl [GW784041]	62
Cl.Cl.NC(CNC(=O)c1cc(Br)c(-c2ccnc3[nH]ccc23)s1)c1ccccc1 (stereo not drawn) [GSK1322949]	24

— paper PMC5540273 (PLoS ONE, 2017)
